Source: PubChem BioAssay AID1159580 (chemical genetic matrix, 2015)
Several values for one entry are separate records, joined by “and”; a condition that tells them apart may be missing. Equal entries are not always repeated. In all, about 5,500 compounds went through this assay and about 2,000 (36%) were called active. About 18% were inconclusive and are not listed. Rule as the data show it: active = normalized growth mostly below about 0.91 (no sharp cut-off); inconclusive = no clear call, values can overlap the other calls; inactive = mostly above about 0.92. This is one part of the list.

Experiment: chemical genetic growth profiling, strain panel (AID 1159580);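 also: tested at 20 µM; growth read once vehicle control cultures reached saturation at 30 °C; 1 = growth at the plate median or of vehicle wells; lower values mean less growth of the strain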
Conditions: S. cerevisiae deletion strains, growth OD

Measured: normalized growth

CN[C@@H](C)[C@@H](O)c1ccccc1
inactive: locus YAL021C, strain ccr4, hits give low values 0.987 | locus YAL026C, strain drs2, hits give low values 0.995 | locus YAL030W, strain snc1, hits give low values 0.995 | locus YBL061C, strain skt5, hits give low values 0.992 | locus YBR009C, strain hhf1, hits give low values 1.02 | locus YBR021W, strain FUR4, hits give low values 1.01 | locus YBR023C, strain chs3, hits give low values 0.981 | locus YBR171W, strain sec66, hits give low values 0.993 | locus YBR229C, strain ROT2, hits give low values 0.949 | locus YBR231C, strain swc5, hits give low values 0.996 | locus YBR279W, strain paf1, hits give low values 1 | locus YCL011C, strain gbp2, hits give low values 0.971 | locus YCL016C, strain dcc1, hits give low values 0.987 | locus YCL029C, strain bik1, hits give low values 0.976 | locus YCL069W, strain vba3, hits give low values 0.995 | locus YCR088W, strain abp1, hits give low values 0.995 | locus YDL005C, strain med2, hits give low values 0.994 | locus YDL035C, strain GPR1, hits give low values 0.949 | locus YDL040C, strain nat1, hits give low values 1 | locus YDL074C, strain BRE1, hits give low values 1.01 | locus YDL101C, strain DUN1, hits give low values 1 | locus YDL185W, strain tfp1, hits give low values 0.961 | locus YDL192W, strain arf1, hits give low values 0.989 | locus YDR001C, strain nth1, hits give low values 0.996 | locus YDR069C, strain doa4, hits give low values 0.993 | locus YDR101C, strain arx1, hits give low values 0.998 | locus YDR137W, strain rgp1, hits give low values 0.982 | locus YDR159W, strain sac3, hits give low values 0.943 | locus YDR162C, strain NBP2, hits give low values 0.929 | locus YDR195W, strain ref2 0.977 | locus YDR297W, strain sur2, hits give low values 1 | locus YDR318W, strain mcm21, hits give low values 0.986 | locus YDR334W, strain swr1, hits give low values 1.01 | locus YDR335W, strain msn5, hits give low values 1 | locus YDR388W, hits give low values 0.992 | locus YDR392W, strain spt3, hits give low values 0.911 | locus YDR502C, strain sam2, hits give low values 1.01 | locus YEL003W, strain gim4, hits give low values 0.996 | locus YEL037C, strain rad23, hits give low values 0.985 | locus YEL061C, strain CIN8 (second series), hits give low values 0.989 | locus YEL061C, strain CIN8, hits give low values 0.989 | locus YER015W, strain faa2, hits give low values 1 | locus YER016W, strain bim1, hits give low values 0.984 | locus YER110C, hits give low values 0.987 | locus YER111C, strain swi4, hits give low values 0.996 | locus YER155C, strain BEM2 (second series), hits give low values 0.997 | locus YER155C, strain BEM2, hits give low values 0.999 | locus YER167W, strain BCK2, hits give low values 0.982 | locus YFR010W, strain ubp6, hits give low values 0.992 | locus YGL078C, strain dbp3, hits give low values 0.996 | locus YGL086W, strain mad1, hits give low values 0.996 | locus YGL167C, strain pmr1, hits give low values 1 | locus YGL173C, strain kem1, hits give low values 0.988 | locus YGL227W, strain vid30, hits give low values 0.982 | locus YGL240W, strain doc1, hits give low values 1 | locus YGL248W, strain PDE1, hits give low values 1.01 | locus YGL253W, strain hxk2, hits give low values 0.985 | locus YGR135W, strain pre9, hits give low values 0.989 | locus YGR252W, strain gcn5, hits give low values 1.01 | locus YHR013C, strain ard1, hits give low values 0.961 | locus YHR027C, strain rpn1, hits give low values 1 | locus YHR030C, strain SLT2, hits give low values 0.977 and 1.04 | locus YHR079C, strain IRE1 (second series), hits give low values 0.993 | locus YHR079C, strain IRE1, hits give low values 1.02 | locus YHR094C, strain hxt1, hits give low values 0.985 | locus YHR129C, strain ARP1, hits give low values 0.994 | locus YHR142W, strain chs7, hits give low values 0.976 | locus YHR200W, strain rpn10, hits give low values 0.984 | locus YIL066C, strain RNR3, hits give low values 0.926 | locus YIL073C, strain SPO22, hits give low values 0.973 | locus YIL125W, strain kgd1, hits give low values 0.987 | locus YIR030C, strain dcg1, hits give low values 0.996 | locus YJL092W, strain hpr5, hits give low values 0.999 | locus YJL095W, strain BCK1 (second series), hits give low values 0.994 | locus YJL095W, strain BCK1, hits give low values 1.06 and 1.01 | locus YJL115W, strain asf1, hits give low values 0.999 | locus YJL129C, strain trk1, hits give low values 1.01 | locus YJL134W, strain LCB3, hits give low values 0.98 | locus YJL154C, strain vps35, hits give low values 0.996 | locus YJL164C, strain tpk1, hits give low values 1 | locus YJL166W, strain qcr8, hits give low values 1.01 | locus YJL168C, strain set2, hits give low values 0.995 | locus YJL187C, strain SWE1 (second series), hits give low values 1.03 | locus YJR043C, strain POL32, hits give low values 0.938 | locus YJR066W, strain TOR1, hits give low values 0.982 | locus YKL009W, strain mrt4, hits give low values 0.998
